IL2 activator: activators of IL-2. IL-2 activation reporter assay, cell-based qHTS; stimulated with anti-CD3/CD4/CD28 beads; in transgenic mouse T cells. actives 0.065% (n = 360,000). activation, % (series mostly up to about 46 µM). AID 652025; in the data active means activation above about 50%; inconclusive means mostly about 30% to 49%
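First, unstimulated transgenic mouse T cells were exposed to compound for 60 min. Next, anti-CD3/anti-CD4-coated beads with anti-CD28 were added. Finally, after 18 h at 37 degrees C, EGFP and DsRed were imaged.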
Nrf2 ARE act: activates Nrf2 signaling; AREc32 ARE-luciferase reporter (MCF7-derived line), luminescence, 24 h; actives 0.31% (n = 410,000); Potency, µM (highest dose often 46.1 µM), usual class: activators; AID 624171; further: nearly all actives have a fitted effect of over 65% in size
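AREc32 cells carrying an ARE-driven firefly luciferase, 1000 cells/well in OPTI-MEM with 5% FBS, dosed after overnight attachment and incubated 24 hr at 37 deg C. Steady-Glo luminescence read after 30 min at RT.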
BRCA1 expr up: BRCA1 expression activation; MCF7-BRCA1-FFLuc reporter, luminescence, 48 h; response scale: scaled: vehicle 0%, 10 µM genistein 100%; Potency, µM (titrated, usually from 46.1 µM), most hits filed as activators; actives 1.1% (n = 380,000); further: nearly all actives have a fitted effect of over 80% in size
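Using MCF7 cells harboring a BRCA1 firefly luciferase reporter, plated 2 h before compound pinning, the screen measured luminescence after 48 h incubation. Responses were normalized to DMSO and 10 microM genistein, then fitted for concentration-effect.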
p53 reactivation: mutant p53 re-activation in reporter cells. AID 504706. H1299 p53-A138V BP100-luciferase reporter, luminescence, 24 h. actives 0.063% (n = 320,000). Potency, µM (series often up to 92.2 µM), usual class: activators; further: nearly all actives have a fitted effect of over 45% in size
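H1299 (p53-null), stable ts p53-A138V + BP100-Luc; 1000 cells/well, Opti-MEM/10% FBS; cpd 4 pt, 1:5; 24 h, 37 deg C, 5% CO2; detection reagent 10 min RT; luminescence.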
Nrf2 inh: inhibitors of Nrf2 signaling; Potency, µM (doses to about 46 µM), usual class: inhibitors; actives 2.1% (n = 360,000); A549 ARE-Fluc reporter, luciferase luminescence, 18-24 h; further: nearly all actives have a fitted effect of over 60% in size
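Concentration-response testing used A549 ARE_Fluc cells at 5000 cells/well. Following an 18-24 h compound incubation, viability was read by fluorescence (Ex 405/Em 525) and luciferase output by luminescence.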
A549 viability: counter-screen for Nrf2 inhibitors: cytotoxicity in A549 cells | AID 504648 | A549 ARE-Fluc cells, CellTiter-Fluor viability, 18-24 h | Potency, µM (series often up to 46 µM), hits mostly inhibitors | actives 0.16% (n = 390,000)
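A549 ARE-Fluc cells in 5% FBS OPTI-MEM, 5000 cells/well, rested 2 h then exposed to compounds in concentration-response for 18-24 h at 37 °C. Viability by CellTiter-Fluor fluorescence (Ex 405/Em 525) after 30 min; luciferase luminescence (BugLite, 15 min, RT) read afterwards.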
Hits are given with their value; i = inactive; ? = inconclusive; nt = not tested or not shown; [ ] = remark or other dose. Most compounds without a hit are left out; they make up all but 3.2% or so of the library. Unless noted, the call rests on the fitted dose curve; in most records, active means well fitted curve in the direction sought with a large enough effect; inconclusive means small, poorly fitted or top-dose-only effect, or another doubt; inactive means no such curve, though single readings can be large; an effect the other way counts as inactive or inconclusive.

SMILES	IL2 activator	Nrf2 ARE act	BRCA1 expr up	p53 reactivation	Nrf2 inh	A549 viability
COc1ccc(C)cc1NC(=O)CCS(=O)(=O)c1cc2c3c(c1)CCN3C(=O)CC2	nt	i	i	nt	?	i
Cc1ccccc1C(=O)N1CCC(N2CCN(Cc3ccc(F)cc3)C(=O)C2=O)CC1	nt	i	nt	nt	i	i
O=C(NCCc1ccccc1)C(=O)NCC1CCCO1 (centres undefined)	i	i	13µM	i	?	i
COc1ccc(CCN2C(=O)CN(C3CCC(C)CC3)C(=O)C2c2ccc(OC(C)C)c(OC)c2)cc1OC (centres undefined)	nt	i	nt	nt	nt	i
O=[N+]([O-])c1ccc(O)c2ncccc12	i	i	i	i	3.66µM	13µM
CCCCc1nn2c(=O)cc(COC(=O)c3cccc(NC(=O)CCc4ccccc4)c3)nc2s1	nt	i	nt	nt	nt	i
O=C(C1CCCCC1)N1CCN(c2ccnc3cc(Cl)ccc23)CC1	i	i	i	i	20.6µM	i
NC(=O)c1ccsc1N	nt	nt	nt	i	nt	nt
Oc1ccccc1-c1nc(NCc2ccco2)c2ccccc2n1	i	?	i	i	i	i
CCn1c(=O)c2cc(C(=O)NC3CCCCCC3)sc2c2ccccc21	nt	i	i	nt	?	i
COc1ccc(C(=O)/C(C#N)=N/Nc2ccc([N+](=O)[O-])cc2)cc1	i	i	i	i	2.6µM	?
COc1ccc(NC(=S)NC(=O)c2ccc(Br)o2)cc1	i	i	6.31µM	i	?	i
COc1ccc(CCNC(=O)c2cccs2)cc1	i	i	10µM	i	i	i
CCOC(=O)c1c(S(=O)(=O)N2CCC(C(=O)Nc3cccc(C#N)c3)CC2)c(C)n(C)c1C	nt	i	nt	nt	nt	i
Cc1nn(-c2ccccn2)c2nc(-c3cccs3)cc(C(=O)NCc3ccco3)c12	i	i	i	i	?	i
S=C(NCc1ccccn1)NN=Cc1ccccn1	i	i	i	nt	14.6µM	?
COc1ccc2c(c1)CCc1cc(C(=O)N3CCN(c4ccc(N5CCOCC5)nn4)CC3)sc1-2	i	i	i	i	18µM	i
COc1ccc(CNC(=O)c2ccc3nc(CCc4ccccc4)oc3c2)cc1OC	nt	i	i	nt	nt	i
N#C/C(=C/c1ccc(-c2ccc(S(N)(=O)=O)cc2)o1)C(=O)Nc1ccccc1	?	i	i	i	i	i
Cc1ccc(NC(=O)CSc2nccn2Cc2ccc3c(c2)OCO3)c(C)c1	nt	i	nt	nt	nt	i
CCc1ccc(NC(=O)Cn2nc(SC)c(S(=O)(=O)c3ccc(OC)cc3)c2N)cc1	nt	i	i	nt	?	i
COc1ccccc1C(=O)NC1(C(F)(F)F)C(=O)Nc2c1c(=O)[nH]c(=O)n2CCc1ccccc1 (centres undefined)	nt	i	i	nt	i	i
COc1ccc(CCNC(=O)c2ccc3c(c2)N(Cc2ccccc2Cl)C(=O)c2ccccc2S3)cc1OC	nt	i	nt	nt	nt	i
O=C(CNC(=O)c1cccs1)c1ccc(Br)cc1	i	i	5.62µM	?	?	i
Cc1ccc(NC(=O)CC(=O)c2ccc([N+](=O)[O-])cc2)cc1S(=O)(=O)Nc1cccc(Cl)c1	i	i	i	i	16.4µM	?
SMILES	IL2 activator	Nrf2 ARE act	BRCA1 expr up	p53 reactivation	Nrf2 inh	A549 viability
COc1ccc2cc(C#N)c(SCC(=O)OCc3ccccc3)nc2c1	nt	nt	i	nt	i	i
COc1ccc(Oc2nc3c(c(=O)n(C)c(=O)n3C)n2Cc2cccc(OC)c2)cc1	i	i	i	i	i	i
COc1ccc2cc(-c3nc4ccc(C(=O)O)cc4[nH]3)c(=O)oc2c1	nt	i	nt	nt	nt	?
Cc1ccc(-n2c(Cc3cccs3)nnc2SCC(=O)Nc2ccc(F)c(F)c2)cc1	i	i	i	i	23.1µM	i
CCN(CC)CCC(=O)Nc1cccc2c1C(=O)c1ccccc1C2=O	i	i	i	i	16µM	21µM
CC(=O)N1N=C(c2ccc(C)cc2)OC1c1ccc(C(C)C)cc1 (centres undefined)	i	i	7.94µM	?	?	?
CCOc1ccc(NS(=O)(=O)c2ccc3c4c(cccc24)C(=O)N3)cc1	nt	i	nt	nt	?	i
COc1cccc(CNC(=O)C(NS(=O)(=O)c2cccs2)C(C)C)c1 (centres undefined)	nt	i	i	nt	i	i
NCC(=O)c1c[nH]c2ccccc12	nt	nt	i	nt	nt	nt
COc1ccc(S(=O)(=O)N(C)c2ccc(C(=O)N3CCN(C)CC3)cc2)cc1	i	i	i	i	i	i
Cc1nc(Nc2ccccc2O)c2oc3ccccc3c2n1	i	i	i	i	i	i
Cc1ccc(C)c(N2CCN(C(c3ccc(F)cc3)c3nnc(-c4ccccc4)o3)CC2)c1 (centres undefined)	nt	i	nt	nt	i	i
COc1ccc(-c2cc(C3CCN(c4cc(Cl)nc(N)n4)CC3)[nH]n2)cc1	i	i	i	i	13µM	?
O=C(NCCc1cccs1)c1ccc(Cn2c(SCc3ccc(F)cc3)nc3cccnc32)cc1	nt	i	nt	nt	18µM	?
CCOc1cccc(-c2c(C(=O)N/N=C/c3ccc(C)s3)nnn2-c2nonc2N)c1	i	i	i	i	i	i
C=CC[n+]1c(-c2ccc(OC)c(OC)c2)csc1NNC(=O)Nc1ccccc1	i	i	i	i	13µM	?
Cc1ccc(N2CCN(C(=O)c3cn(C)c4ccc(S(=O)(=O)N5CCCC5)cc4c3=O)CC2C)cc1 (centres undefined)	nt	i	nt	nt	i	i
COc1ccc2c(c1)S/C(=C\C(=O)c1ccncc1)N2C	i	i	4.5µM	i	i	?
N#Cc1nc(Nc2cc(F)cc(F)c2)c2ncn(C3CCCC3)c2n1	nt	nt	nt	nt	?	i
COc1ccc(OC)c(C2=Nn3c(nnc3-c3ccc(OC)c(OC)c3)SC2)c1	nt	nt	nt	nt	?	i
CCCCC(OC(=O)CNC(=O)c1ccccc1)C(=O)Nc1cc(C(F)(F)F)ccc1Cl (centres undefined)	nt	nt	nt	nt	?	i
COc1ccc(-c2cc3c(=O)n(CC(=O)Nc4cc(F)ccc4F)ccn3n2)cc1OC	nt	i	nt	nt	nt	i
O=C(/C=C/c1ccccc1)NC(NC(=S)Nc1ccc(Cl)cc1Cl)C(Cl)(Cl)Cl (centres undefined)	i	i	i	i	21µM	?
CC(=O)c1cc2c(=O)c3cc(C)ccc3oc2nc1C	i	i	11µM	i	?	i
COc1ccccc1C1N=C(c2ccccc2C)NO1 (centres undefined)	i	?	12.6µM	?	?	i
COc1cc(C2CC(=O)c3c([nH]c(C(=O)OC4CCCCC4)c3C)C2)cc(OC)c1OC (centres undefined)	nt	i	nt	nt	nt	?
CCn1c(COc2ccc(OC)cc2)nc2ccccc21	i	i	11µM	i	i	i
O=C(Nc1ccc2c(c1)CCC2)c1cc(F)cc(F)c1	i	i	3.2µM	?	?	i
CC(C)Cc1ccc(S(=O)(=O)Nc2ccc3[nH]c(=O)[nH]c3c2)cc1	i	i	i	i	18.4µM	i

Screens (PubChem)
